Most compounds without a hit are left out; they make up all but 3.5% or so of the library.
BoNT-F LC inh = BoNT F light chain protease inhibition | Multiplex microsphere protease cleavage assay, flow cytometry | inhibition, % at 10 µM | hit rate 0.22% among 360,000 | AID 588497; in the data active = inhibition above about 35%, passing the limit was not always enough; inconclusive = no clear call, values can overlap the other calls
Anthrax LF prot = blocks Bacillus anthracis lethal factor protease. inhibition, % at 10 µM. multiplex microsphere protease cleavage assay, LF. AID 588501. hit rate 0.12% among 360,000
Target sequence (P15917 whole entry, looked up): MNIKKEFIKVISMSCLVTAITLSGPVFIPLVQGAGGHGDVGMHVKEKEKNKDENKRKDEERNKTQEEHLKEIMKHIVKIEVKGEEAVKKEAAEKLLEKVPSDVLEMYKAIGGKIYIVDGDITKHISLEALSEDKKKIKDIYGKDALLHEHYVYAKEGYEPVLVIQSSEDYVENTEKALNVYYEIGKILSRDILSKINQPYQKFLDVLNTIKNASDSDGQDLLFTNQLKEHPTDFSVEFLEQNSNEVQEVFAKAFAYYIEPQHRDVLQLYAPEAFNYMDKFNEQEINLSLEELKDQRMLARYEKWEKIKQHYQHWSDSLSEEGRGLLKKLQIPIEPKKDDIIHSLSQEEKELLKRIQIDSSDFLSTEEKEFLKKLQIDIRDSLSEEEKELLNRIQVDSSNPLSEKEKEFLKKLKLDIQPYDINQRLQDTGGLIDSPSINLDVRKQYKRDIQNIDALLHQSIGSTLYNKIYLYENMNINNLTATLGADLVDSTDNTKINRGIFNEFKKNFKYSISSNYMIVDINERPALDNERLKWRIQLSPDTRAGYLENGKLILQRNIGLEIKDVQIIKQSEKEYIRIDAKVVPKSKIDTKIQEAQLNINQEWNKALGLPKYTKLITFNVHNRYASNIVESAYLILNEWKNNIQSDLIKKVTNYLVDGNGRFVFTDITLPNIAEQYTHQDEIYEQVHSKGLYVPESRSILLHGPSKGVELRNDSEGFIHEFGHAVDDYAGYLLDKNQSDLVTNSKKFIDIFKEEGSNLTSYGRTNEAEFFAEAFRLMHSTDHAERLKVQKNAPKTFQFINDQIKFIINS
BoNT A protease = BoNT A light chain protease inhibition. inhibition, % at 10 µM. hit rate 0.17% among 360,000. AID 588499. multiplex microsphere protease substrate cleavage, flow cytometry
Autofluor counter = compound fluorescence in toxin protease inhibitor counterscreen; compound autofluorescence counterscreen, microsphere flow cytometry; stronger effect = higher value; fluorescence intensity (concentration not given with the values); hit rate 3.1% among 360,000; AID 624483; in the data active = fluorescence intensity above about 16000; inconclusive = no clear call, values can overlap the other calls
Hits are given with their value; . = inactive; ? = inconclusive. Rule as the data show it, unless noted: active = inhibition above about 30%; inconclusive = no clear call, values can overlap the other calls; inactive = below that.

SMILES | BoNT-F LC inh | Anthrax LF prot | BoNT A protease | Autofluor counter
O=C(Nc1cccc2[nH]ncc12)c1ccc(F)cc1 | . | . | ? | 22322
O=C(CSCC(=O)N1CCCCC1)OCC(=O)c1c[nH]c2ccccc12 | . | 47 | 33 | .
N#C/C(=C/c1cn[nH]c1-c1ccc(Br)cc1)C(=O)O | . | . | . | .
CCN1C(=O)/C(=C/c2ccc(C)s2)NC1=S | . | . | . | .
O=C(NCCO)c1ccc(-c2ccc3nncn3c2)cc1 | . | . | . | .
COc1ccccc1S(=O)(=O)N(C)C[C@@H]1OCc2cnnn2CCCC(=O)N([C@@H](C)CO)C[C@@H]1C | . | . | . | .
CN(C(=O)COC(=O)C1CCN(S(=O)(=O)c2c(Cl)cccc2Cl)CC1)C1CCS(=O)(=O)C1 (stereo not given) | . | . | . | ?
CC(=O)C(N=Nc1ccccc1)(Sc1nnc(-c2ccccc2)n1-c1ccccc1)C(=O)Nc1ccccc1 (stereo not given) | . | . | . | 19172
Cc1cccc(-c2c3c(=O)n(C)c(=O)n(C)c3cn2-c2ccc(O)cc2)c1 | . | . | . | 20937
O=C(Nc1ccccc1C(=O)O)c1ccc(NC(=O)c2ccc(Br)o2)cc1 | . | . | . | 23730
COc1ccc(Nc2nc3cc(-c4ccccc4C)sc3c(=O)n2C)cc1OC | . | . | . | .
O=C(/C=C/c1ccc(F)cc1)NCCC1=CCCCC1 | . | . | . | 23985
CCOC(=O)N1CCN(C(=O)/C(=C/c2cccc3ccccc23)NC(=O)c2ccc(OC)cc2)CC1 | . | . | . | 24028
CCCOc1ccc(OCCNC2CCCC2)cc1 | . | . | . | 20118
Cc1ccc(C(CC(=O)N2CCNCC2)c2ccccc2)c(O)c1C (stereo not given) | . | . | . | .
N#Cc1c(N)nc2c(c1-c1ccncc1)CCCCCC2 | . | . | . | 23466
COc1ccc(C2NC(=O)NC(C)=C2[N+](=O)[O-])cc1 (stereo not given) | ? | . | . | .
C=CCC1(CC=C)CCCN1C(=O)c1ccc2oc(CCCC)nc2c1 | . | . | . | .
CCn1nnnc1-c1ccc(OC)c(S(=O)(=O)Nc2ccccc2OC)c1 | . | . | . | .
O=C(Nc1cccnc1)C1(c2ccc(Cl)cc2)CCCC1 | . | . | ? | 16176
Cc1cc[n+]2c3c(cccc13)CCC2 | . | . | . | 20480
CC1CCCC(C)N1CCNC(=O)CCc1nnc2n(Cc3ccccc3)c(=O)c3ccccc3n12 (stereo not given) | . | . | . | .
CC(=NCc1ccc(F)cc1)c1c(O)n(C)c(=O)n(C)c1=O | . | . | ? | 19909
COc1ccc(OCc2cccc(C(=O)Nc3cc(C)on3)c2)cc1 | . | . | . | 22339
Cc1ccc(N2CCN(CCc3nc4cc(NC(=O)c5ccco5)ccc4n3C)CC2)cc1 | . | . | . | 24375
SMILES | BoNT-F LC inh | Anthrax LF prot | BoNT A protease | Autofluor counter
CCOC(=O)N1CCN(C(=O)CN(c2ccc(OCC)cc2)S(C)(=O)=O)CC1 | . | . | . | 22023
CCOC(=O)c1c(C)[nH]c(C(=O)COC(=O)COc2ccccc2C)c1C | . | . | . | .
CCCN1C(=O)c2ccccc2NC1c1ccc(Cl)c(Cl)c1 (stereo not given) | . | . | . | .
C#CCOC(=O)c1cc(Cl)c(=O)n(Cc2ccc(Cl)cc2Cl)c1 | . | . | . | .
CCOC(=O)c1c(NC(=O)C(C)Sc2cccc[n+]2[O-])sc2c1CCN(Cc1ccccc1)C2 (stereo not given) | . | . | 45 | .
CCOC(=O)c1c(C)n(C)c2ccc(OCC(O)Cn3c(C)nc4ccccc43)cc12 (stereo not given) | . | . | ? | 23462
Cc1nnc2n1N=CC=C(c1ccccc1)S2 | . | . | . | .
Cc1cccc2cc(-c3ccccc3)c(-c3ccccc3)c[n+]12 | . | . | 38 | .
COc1ccc(C(=O)/C=C/c2cn(CN3CCN(C)CC3)c3ccccc23)cc1 | . | . | . | 23529
Cc1ccc(Cl)cc1N1CCN(S(=O)(=O)c2c(C)[nH]c(=O)[nH]c2=O)CC1 | . | . | ? | 19342
CCn1ncc(/C=C/C(=O)Nc2c(C)nn(CC)c2C)c1C | . | . | . | 20272
O=C(CCNC(=O)c1ccc(Br)o1)NCc1ccc(Cl)cc1 | . | . | . | 20990
COc1cccc(C(CNC(=O)C(c2ccccc2)c2ccccc2)N(C)C)c1 (stereo not given) | . | . | . | .
CC(C)c1nnc(NC(=O)Cn2nc(-c3ccc4c(c3)OCCO4)ccc2=O)s1 | . | . | . | 17082
CCN(c1ccccc1)S(=O)(=O)c1ccc(OC)c(NC(=O)COc2ccc(C(C)=O)cc2)c1 | . | . | . | .
CC(C)CN(C(=O)CN1CCN(c2ccc([N+](=O)[O-])cc2)CC1)c1c(N)n(CC(C)C)c(=O)[nH]c1=O | . | . | . | .
Cn1cccc1C(=O)OCC(=O)c1c[nH]c2ccccc12 | . | . | . | .
Cc1cc(C)n(C(=O)c2ccc(Cn3nc(C)c(Br)c3C)o2)n1 | . | . | . | 23364
CSc1nnc(-c2cccs2)n1C | . | . | . | .
Cc1ccc(Oc2cc(C)nc(-c3ccccc3O)n2)cc1 | . | . | . | .
Cc1cc2c(c(=O)n1CCN(C)C)C(c1ccc(Br)cc1)C(C#N)=C(N)O2 (stereo not given) | . | . | . | .
O=C(COC(=O)c1ccc(S(=O)(=O)NCc2ccco2)cc1)NC1CCCCCC1 | . | . | . | .
COc1ccccc1OCC(=O)N/N=C1/SCC(=O)N1Cc1ccccc1 | . | . | . | 22284
CCOC(=O)N1CCN(C(=O)CN(c2ccc(OC)c(OC)c2)S(C)(=O)=O)CC1 | . | . | . | 16773
CCOc1ccc(N=C/C=C/c2ccccc2)c(O)c1 | . | . | 35 | .
SMILES | BoNT-F LC inh | Anthrax LF prot | BoNT A protease | Autofluor counter
CSc1nc(N)nc2c1ncn2CC(=O)NCCCN1CCCC1=O | . | . | . | .
ON=C1C2CC=C(c3ccccc3)C1CCC2 (stereo not given) | . | . | . | .
CC(C)N(CCCNC(=O)c1nn(C)c2c1CS(=O)(=O)c1ccccc1-2)Cc1ccccc1 | . | . | . | .
Oc1ccc(Nc2nc(-c3ccc(O)cc3)cs2)cc1 | . | . | . | .
COc1ccc(S(=O)(=O)Nc2ccc(-n3cccc3)cc2)cc1 | . | . | . | .
COCCN(C(=O)c1cc(S(=O)(=O)N2CCCCC2)ccc1Cl)c1c(N)n(CC(C)C)c(=O)[nH]c1=O | . | . | . | .
CC(C)(C)C1CCc2onc(C(=O)Nc3cnn(Cc4ccc(F)cc4)c3)c2C1 (stereo not given) | . | . | . | 18196
O=C1c2ccccc2S(=O)(=O)N1CCOc1ccc(F)cc1 | . | . | . | 24481
CCCC(=O)Nc1nc2n(n1)C(c1ccccc1)CC(=O)N2 (stereo not given) | . | . | . | 17011
CN1CCN(C(=O)c2ccc(-c3cccs3)s2)CC1 | ? | . | . | .
COc1nc(OCC#N)nc(N2CCCCC2)n1 | . | . | . | .
Cc1ccc(NC(=O)CSCC(=O)N(C)CC(=O)Nc2ccccc2C(F)(F)F)cc1 | . | . | . | .
COc1ccccc1CNC(=O)C(CCSC)NS(=O)(=O)c1ccc2c(c1)oc(=O)n2C (stereo not given) | . | . | . | .
Cc1cc(C)n2nc(-c3cnn(C)c3C(F)(F)F)c(Cl)c2n1 | . | . | . | .
